Unmarked numbers belong to inactive results. Inconclusive results are not listed. Where a call stands in place of a potency, no number is given. The source made the active and inactive calls. Unless noted, the call rests on the fitted dose curve; in most records, active means well fitted curve in the direction sought with a large enough effect in the repeat runs; inconclusive means weak or mixed curves; inactive means no such curve, though single readings can be large; an effect the other way counts as inactive or inconclusive.
Legend:
[1] = target: Thyrotropin-releasing hormone receptor (Homo sapiens) (UniProt P34981); test: qHTS assay to identify small molecule agonists of the thyrotropin-releasing hormone receptor (TRHR) signaling pathway (AID 1346891; calls by dose curve; further: series mostly up to about 58 µM)
In short: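 Intracellular calcium rise, read as fluorescence every second for 3 min, served as the agonist signal in dye-loaded HEK293 cells expressing TRHR; each compound ran at 15 concentrations in triplicate.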

[2] = Human pregnane X receptor (PXR) small molecule agonists, qHTS cell viability counter screen (AID 1346977); further: nearly all actives have a fitted effect of over 50% in size; further: potency means the concentration at half of the fitted maximal effect
In short: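 PXR-Luc HepG2, 2,000 cells/well, 5% charcoal-stripped FBS; 5hr settle; cpd 24hr, 37C/5% CO2; CellTiter-Fluor at 23hr, read 1hr later (fluorescence).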

[3] = Caspase-3/7 induction in HepG2 cells by small molecules, qHTS assay (AID 1346978); further: nearly all actives have a fitted effect of over 15% in size
In short: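 Caspase-3/7 induction was measured by Caspase-Glo 3/7 luminescence (30 min, room temperature) after a 17 hr compound exposure of wild-type HepG2 cells seeded at 2,000 per well and pre-incubated 5 hr.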

[4] = Caspase-3/7 induction in CHO-K1 cells by small molecules, qHTS cell viability counter screen (AID 1346979); further: nearly all actives have a fitted effect of over 35% in size; further: potency means the concentration at half of the fitted maximal effect
In short: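 Cells (CHO-K1, wild type) are plated at 1,500 per well and incubated 5hr. Test compounds in DMSO are then pinned in, followed by 16hr at 37C and 5% CO2. Viability is read by CellTiter-Fluor fluorescence after 1hr.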

[5] = Caspase-3/7 induction in CHO-K1 cells by small molecules, qHTS assay (AID 1346980); further: nearly all actives have a fitted effect of over 15% in size
In short: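 Luminescent Caspase-Glo 3/7 read (30min, room temperature) quantified apoptosis induction. Cells were wild-type CHO-K1, treated with compound for 17hr at 37 C and 5% CO2.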

[6] = Caspase-3/7 induction in HepG2 cells by small molecules, qHTS cell viability counter screen (AID 1346981); further: nearly all actives have a fitted effect of over 30% in size; further: potency means the concentration at half of the fitted maximal effect
In short: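 Steps: seed 2,000 HepG2 cells per well; incubate 5 hr at 37 C; pin-add compounds in DMSO; incubate 16 hr; add CellTiter-Fluor; after 1 hr at 37 C and 5% CO2, read fluorescence.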

[7] = target: Nuclear receptor subfamily 1 group I member 2 (Homo sapiens) (UniProt O75469); test: Human pregnane X receptor (PXR) small molecule agonists, qHTS assay (AID 1346982); further: nearly all actives have a fitted effect of over 35% in size; further: potency means the concentration at half of the fitted maximal effect
In short: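 Agonist mode qHTS: PXR-Luc HepG2 cells plated 5 hr before DMSO-dissolved compounds were pinned in, cultured 24 hr at 37 C, 5% CO2; ONE-Glo luminescence readout.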

[8] = target: Cytochrome P450 2D6 (Homo sapiens) (UniProt P10635); test: Cytochrome P450 Family 2 Subfamily D Member 6 (CYP2D6) small molecule antagonists: luciferase reporter qHTS assay (AID 1671196); further: nearly all actives have a fitted effect of over 50% in size; further: potency means the concentration at half of the fitted maximal effect
In short: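 P450-Glo format: CYP2D6 converts a proluciferin substrate to luciferin in an NADPH-driven reaction lasting 1 h at room temperature. Light output, proportional to CYP2D6 activity, reflects interference by test chemicals.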

[9] = target: Cytochrome P450 2C19 (Homo sapiens) (UniProt P33261); test: Cytochrome P450 Family 2 Subfamily C Member 19 (CYP2C19) small molecule antagonists: luciferase reporter qHTS assay (AID 1671197); further: nearly all actives have a fitted effect of over 65% in size; further: potency means the concentration at half of the fitted maximal effect
In short: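 P450-Glo CYP2C19 system: enzyme-substrate mix with compound 10 min at room temperature, then NADPH regeneration solution, 1 h at 37C. Proluciferin-to-luciferin conversion detected by luminescence after 20 min with detection reagent; ketoconazole as positive control.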

[10] = target: Cytochrome P450 2C9 (Homo sapiens) (UniProt P11712); test: Cytochrome P450 Family 2 Subfamily C Member 9 (CYP2C9) small molecule antagonists: luciferase reporter qHTS assay (AID 1671198); further: nearly all actives have a fitted effect of over 50% in size; further: potency means the concentration at half of the fitted maximal effect
In short: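 Enzyme-substrate mix preincubated with compound 10 min at room temperature; reaction started with NADPH regeneration solution, 1 h 37C. Luminescent luciferin product read after 20 min detection reagent.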

[11] = target: Cytochrome P450 1A2 (Homo sapiens) (UniProt P05177); test: Cytochrome P450 Family 1 Subfamily A Member 2 (CYP1A2) small molecule antagonists: luciferase reporter qHTS assay (AID 1671199); further: nearly all actives have a fitted effect of over 50% in size; further: potency means the concentration at half of the fitted maximal effect
In short: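 Inhibition of CYP1A2 conversion of proluciferin to luciferin, detected by luminescence. Reaction run 1 h at room temperature with NADPH regeneration after brief compound preincubation.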

[12] = target: Voltage-gated inwardly rectifying potassium channel KCNH2 (Homo sapiens) (UniProt Q12809); test: Human Ether-a-go-go-Related Gene (hERG) channel small molecule antagonists: fluorescence cell-based qHTS assay (AID 1671200); further: nearly all actives have a fitted effect of over 50% in size; further: potency means the concentration at half of the fitted maximal effect
In short: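 Channel function was assessed by thallium flux. Cells seeded the previous day and kept at 37 C took up FluxOR II dye over 1 h in the dark at room temperature, then sat another 10 min before stimulation.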

[13] = target: Cytochrome P450 3A4 (Homo sapiens) (UniProt P08684); test: Cytochrome P450 Family 3 Subfamily A Member 4 (CYP3A4) small molecule antagonists: luciferase reporter qHTS assay (AID 1671201); further: nearly all actives have a fitted effect of over 50% in size; further: potency means the concentration at half of the fitted maximal effect
In short: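 Compounds in DMSO were pin-transferred onto CYP3A4 enzyme-substrate mix and held 10 min at room temperature. NADPH regenerating solution started the reaction for 1 h; luciferin detection reagent stopped it, and luminescence was read after 20 min.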

Chain of Cytochrome P450 2C9 (Homo sapiens) (P11712 whole entry, looked up): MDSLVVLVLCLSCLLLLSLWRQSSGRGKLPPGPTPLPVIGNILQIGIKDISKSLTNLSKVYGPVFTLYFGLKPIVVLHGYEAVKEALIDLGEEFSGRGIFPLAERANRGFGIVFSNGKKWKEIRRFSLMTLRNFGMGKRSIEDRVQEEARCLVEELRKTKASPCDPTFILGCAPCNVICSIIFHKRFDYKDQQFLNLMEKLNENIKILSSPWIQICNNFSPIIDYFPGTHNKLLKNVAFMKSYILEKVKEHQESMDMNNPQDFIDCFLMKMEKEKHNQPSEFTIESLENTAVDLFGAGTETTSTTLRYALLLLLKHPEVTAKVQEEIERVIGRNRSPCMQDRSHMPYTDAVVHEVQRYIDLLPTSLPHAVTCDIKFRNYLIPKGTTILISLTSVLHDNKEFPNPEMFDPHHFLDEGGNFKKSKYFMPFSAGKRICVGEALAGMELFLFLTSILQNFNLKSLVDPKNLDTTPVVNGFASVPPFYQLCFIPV
Chain of Cytochrome P450 2D6 (Homo sapiens) (P10635 whole entry, looked up): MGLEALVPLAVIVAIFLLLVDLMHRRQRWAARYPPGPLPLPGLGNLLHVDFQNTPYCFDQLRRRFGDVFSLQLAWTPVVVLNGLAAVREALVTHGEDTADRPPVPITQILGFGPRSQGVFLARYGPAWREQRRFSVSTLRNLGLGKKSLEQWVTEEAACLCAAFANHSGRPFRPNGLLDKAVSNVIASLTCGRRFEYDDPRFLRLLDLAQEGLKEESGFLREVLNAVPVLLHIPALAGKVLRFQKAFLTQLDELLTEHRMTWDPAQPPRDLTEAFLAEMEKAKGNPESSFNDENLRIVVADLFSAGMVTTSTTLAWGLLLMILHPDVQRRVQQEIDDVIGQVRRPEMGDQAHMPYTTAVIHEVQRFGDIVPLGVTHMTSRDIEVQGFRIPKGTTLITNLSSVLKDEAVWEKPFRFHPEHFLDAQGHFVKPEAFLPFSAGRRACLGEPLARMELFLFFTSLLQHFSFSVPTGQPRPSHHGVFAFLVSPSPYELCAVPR
Chain of Voltage-gated inwardly rectifying potassium channel KCNH2 (Homo sapiens) (Q12809 whole entry, looked up): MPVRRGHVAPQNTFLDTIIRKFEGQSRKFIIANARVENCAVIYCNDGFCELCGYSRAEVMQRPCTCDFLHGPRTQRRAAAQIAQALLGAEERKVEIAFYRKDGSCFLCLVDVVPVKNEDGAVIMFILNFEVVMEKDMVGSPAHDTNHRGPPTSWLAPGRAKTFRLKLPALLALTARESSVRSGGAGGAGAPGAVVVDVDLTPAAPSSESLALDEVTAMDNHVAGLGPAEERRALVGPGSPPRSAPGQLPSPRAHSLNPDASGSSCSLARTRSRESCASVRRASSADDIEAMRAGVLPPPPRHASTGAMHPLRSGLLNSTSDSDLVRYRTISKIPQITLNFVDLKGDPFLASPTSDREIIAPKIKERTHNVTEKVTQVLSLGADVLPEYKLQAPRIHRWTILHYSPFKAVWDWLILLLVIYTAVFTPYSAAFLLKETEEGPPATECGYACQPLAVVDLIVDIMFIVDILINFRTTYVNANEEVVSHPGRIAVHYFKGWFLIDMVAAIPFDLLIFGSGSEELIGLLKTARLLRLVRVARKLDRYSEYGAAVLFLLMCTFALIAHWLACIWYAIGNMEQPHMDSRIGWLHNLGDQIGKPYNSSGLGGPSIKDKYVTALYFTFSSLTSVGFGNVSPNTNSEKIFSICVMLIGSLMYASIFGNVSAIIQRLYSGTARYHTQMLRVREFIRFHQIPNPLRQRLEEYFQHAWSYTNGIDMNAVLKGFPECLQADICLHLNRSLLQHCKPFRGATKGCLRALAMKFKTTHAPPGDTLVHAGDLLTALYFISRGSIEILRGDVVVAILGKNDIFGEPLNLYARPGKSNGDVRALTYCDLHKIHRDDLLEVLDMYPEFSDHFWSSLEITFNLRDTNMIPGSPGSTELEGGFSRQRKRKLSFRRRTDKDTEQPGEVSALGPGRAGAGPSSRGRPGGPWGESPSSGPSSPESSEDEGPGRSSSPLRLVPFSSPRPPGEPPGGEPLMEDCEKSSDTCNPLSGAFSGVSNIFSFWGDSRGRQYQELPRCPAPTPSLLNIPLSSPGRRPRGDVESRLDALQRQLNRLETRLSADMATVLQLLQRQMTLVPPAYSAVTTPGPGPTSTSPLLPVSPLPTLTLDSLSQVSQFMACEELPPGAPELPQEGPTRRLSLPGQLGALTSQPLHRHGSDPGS
Chain of Cytochrome P450 1A2 (Homo sapiens) (P05177 whole entry, looked up): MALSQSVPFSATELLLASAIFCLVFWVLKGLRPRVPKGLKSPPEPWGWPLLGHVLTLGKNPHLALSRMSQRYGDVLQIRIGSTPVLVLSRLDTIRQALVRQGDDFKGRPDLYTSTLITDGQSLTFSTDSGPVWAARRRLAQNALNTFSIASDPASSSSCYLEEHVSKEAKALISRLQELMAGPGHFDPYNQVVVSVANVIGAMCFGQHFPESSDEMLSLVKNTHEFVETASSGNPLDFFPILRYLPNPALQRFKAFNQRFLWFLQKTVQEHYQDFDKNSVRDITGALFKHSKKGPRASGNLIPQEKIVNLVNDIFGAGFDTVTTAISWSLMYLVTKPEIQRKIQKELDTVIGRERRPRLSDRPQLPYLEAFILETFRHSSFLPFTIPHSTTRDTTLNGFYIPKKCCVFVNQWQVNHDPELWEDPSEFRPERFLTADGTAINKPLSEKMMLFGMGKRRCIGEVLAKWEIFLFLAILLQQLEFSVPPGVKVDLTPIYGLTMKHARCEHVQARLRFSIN
Chain of Cytochrome P450 3A4 (Homo sapiens) (P08684 whole entry, looked up): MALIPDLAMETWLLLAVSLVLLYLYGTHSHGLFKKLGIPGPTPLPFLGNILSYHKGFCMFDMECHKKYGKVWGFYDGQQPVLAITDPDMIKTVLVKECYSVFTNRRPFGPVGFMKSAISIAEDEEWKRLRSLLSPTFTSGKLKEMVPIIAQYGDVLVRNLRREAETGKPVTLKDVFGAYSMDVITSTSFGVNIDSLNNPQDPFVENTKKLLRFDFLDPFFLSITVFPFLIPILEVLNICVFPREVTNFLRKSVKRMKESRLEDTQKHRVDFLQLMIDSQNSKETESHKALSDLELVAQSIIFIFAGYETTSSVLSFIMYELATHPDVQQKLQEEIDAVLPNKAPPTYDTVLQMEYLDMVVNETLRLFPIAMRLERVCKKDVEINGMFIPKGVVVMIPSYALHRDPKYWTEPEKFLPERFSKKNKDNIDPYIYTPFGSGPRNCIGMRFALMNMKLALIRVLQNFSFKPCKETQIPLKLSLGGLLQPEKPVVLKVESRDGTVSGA
Chain of Nuclear receptor subfamily 1 group I member 2 (Homo sapiens) (O75469 whole entry, looked up): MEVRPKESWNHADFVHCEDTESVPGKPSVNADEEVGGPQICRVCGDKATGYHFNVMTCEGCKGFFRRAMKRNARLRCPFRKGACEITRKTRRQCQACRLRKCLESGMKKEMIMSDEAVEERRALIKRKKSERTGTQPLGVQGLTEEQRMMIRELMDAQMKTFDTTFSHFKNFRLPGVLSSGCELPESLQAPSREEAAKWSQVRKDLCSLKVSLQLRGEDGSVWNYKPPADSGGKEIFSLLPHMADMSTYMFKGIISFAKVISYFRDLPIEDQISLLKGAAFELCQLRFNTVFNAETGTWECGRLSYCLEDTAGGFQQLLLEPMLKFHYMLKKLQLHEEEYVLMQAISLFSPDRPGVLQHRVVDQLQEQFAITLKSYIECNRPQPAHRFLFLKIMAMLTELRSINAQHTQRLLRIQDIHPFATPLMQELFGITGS
Chain of Thyrotropin-releasing hormone receptor (Homo sapiens) (P34981 whole entry, looked up): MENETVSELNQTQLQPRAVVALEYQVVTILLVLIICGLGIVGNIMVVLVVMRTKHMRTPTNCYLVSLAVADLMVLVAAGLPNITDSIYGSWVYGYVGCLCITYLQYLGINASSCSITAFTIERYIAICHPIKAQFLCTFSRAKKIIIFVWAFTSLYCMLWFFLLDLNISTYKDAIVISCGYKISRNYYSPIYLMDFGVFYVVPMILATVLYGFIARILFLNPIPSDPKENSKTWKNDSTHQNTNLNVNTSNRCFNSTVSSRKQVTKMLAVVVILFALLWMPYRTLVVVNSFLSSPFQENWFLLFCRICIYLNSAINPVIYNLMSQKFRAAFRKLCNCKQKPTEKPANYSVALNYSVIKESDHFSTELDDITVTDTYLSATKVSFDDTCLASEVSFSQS
Chain of Cytochrome P450 2C19 (Homo sapiens) (P33261 whole entry, looked up): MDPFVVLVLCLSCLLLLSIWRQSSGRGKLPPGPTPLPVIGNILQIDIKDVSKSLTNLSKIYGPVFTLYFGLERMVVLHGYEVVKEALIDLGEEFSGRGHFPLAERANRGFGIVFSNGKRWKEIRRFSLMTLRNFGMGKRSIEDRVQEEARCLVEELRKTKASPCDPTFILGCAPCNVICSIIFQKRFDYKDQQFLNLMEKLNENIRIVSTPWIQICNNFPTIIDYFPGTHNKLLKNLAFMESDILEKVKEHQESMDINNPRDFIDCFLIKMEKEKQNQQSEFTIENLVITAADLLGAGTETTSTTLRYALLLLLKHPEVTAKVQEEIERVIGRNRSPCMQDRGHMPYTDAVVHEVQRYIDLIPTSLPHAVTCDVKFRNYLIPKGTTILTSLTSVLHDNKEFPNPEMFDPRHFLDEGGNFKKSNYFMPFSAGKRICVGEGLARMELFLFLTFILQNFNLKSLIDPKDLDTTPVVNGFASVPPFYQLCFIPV

Compound	Potency [1]	Potency [2]	Potency [3]	Potency [4]	outcome [5]	Potency [6]	Potency [7]	Potency [8]	Potency [9]	Potency [10]	Potency [11]	Potency [12]	Potency [13]
CCOc1ccc2nc(N)sc2c1	inactive	inactive	inactive	inactive	inactive	inactive	17.1 µM (active)	39.6 µM (active)	22.3 µM (active)	31.5 µM (active)	17.7 µM (active)		
FC(F)(F)C(Cl)(Cl)Cl	inactive	inactive	inactive	inactive	inactive	inactive	inactive	inactive	inactive	inactive	inactive	inactive	inactive
O=Cc1ccc(F)c(Br)c1	inactive	inactive	inactive	inactive	inactive	inactive	inactive	inactive	inactive	inactive	35.6 µM (active)	inactive	inactive
O=[N+]([O-])c1nccn1CO[C@@H](CO)[C@H](O)CO	inactive	inactive	inactive	inactive	inactive	inactive	inactive	38.9 µM (active)	inactive	inactive	inactive		inactive
CN1CCN(N)CC1	inactive	inactive	inactive	inactive	inactive	inactive	inactive	inactive	inactive	inactive	inactive		inactive
CCOC(=O)NCCC[Si](OCC)(OCC)OCC	inactive	inactive	inactive	inactive	inactive	inactive	inactive	inactive	inactive	inactive	inactive	inactive	39.9 µM (active)
CC(=O)OC(C)OC(C)=O	inactive	inactive	inactive	inactive	inactive	inactive	inactive	inactive	inactive	inactive			inactive
COc1nc(C)nc(NC(=O)NS(=O)(=O)c2ccccc2OCCCl)n1	inactive	inactive	inactive	inactive	inactive	inactive	inactive	inactive	inactive	inactive	35.4 µM (active)	inactive	
COC(=O)C(C)O (stereo unspecified)	inactive	inactive	inactive	inactive	inactive	inactive	inactive	inactive	inactive	inactive		inactive	inactive
CC(=O)O[C@H]1CC[C@@]2(C)C(=CC[C@@H]3[C@@H]2CC[C@]2(C)C(C(C)=O)=CC[C@@H]32)C1	inactive	inactive	inactive	inactive	inactive	inactive	inactive	inactive	inactive	inactive	inactive	inactive	inactive
Cc1ccc([N+](=O)[O-])cc1Cl	inactive	inactive	inactive	inactive	inactive	inactive	61.9 µM (active)	inactive	inactive	inactive	inactive		inactive
Oc1ccccc1F	inactive	inactive	inactive	inactive	inactive	inactive	inactive	inactive	inactive	inactive	35.5 µM (active)	inactive	inactive
CCCCC1CCC(=O)O1 (stereo unspecified)	inactive	inactive	inactive	inactive	inactive	inactive	inactive	inactive	inactive	inactive		inactive	inactive
OCCN1CCN(CCO)CC1	inactive	inactive	inactive	inactive	inactive	inactive	inactive	inactive	inactive	inactive	inactive		inactive
CN(CC1(C)CCCO1)S(=O)(=O)c1ccc(Cl)c(S(N)(=O)=O)c1 (stereo unspecified)	inactive	inactive	inactive	inactive	inactive	inactive	10.6 µM (active)	inactive	inactive	inactive	inactive	inactive	
OCCN(CCO)CCN(CCO)CCO	inactive	inactive	inactive	inactive	inactive	inactive	inactive	inactive	inactive	inactive	inactive	inactive	inactive
COc1cc(Cl)ccc1Cl	inactive	inactive	inactive	inactive	inactive	inactive	inactive	inactive	inactive	inactive	36.3 µM (active)		inactive
O=C1CCCCC1C1CCCCC1 (stereo unspecified)	inactive	inactive	inactive	inactive	inactive	inactive	inactive	inactive	inactive	inactive	inactive		inactive
CC1=NN(c2cc(Cl)c(S(=O)(=O)O)cc2Cl)C(=O)C1N=Nc1ccc(S(=O)(=O)O)cc1 (stereo unspecified)	inactive	54.5 µM (active)	inactive	54.5 µM (active)	inactive	48.6 µM (active)	inactive	inactive	inactive	inactive	inactive	inactive	inactive
Cc1cn([C@@H]2O[C@H](CO)[C@@H](O)[C@@H]2F)c(=O)[nH]c1=O	inactive	inactive	inactive	inactive	inactive	inactive	inactive	inactive	inactive	inactive	inactive	inactive	inactive

Compound	Potency [1]	Potency [2]	Potency [3]	Potency [4]	outcome [5]	Potency [6]	Potency [7]	Potency [8]	Potency [9]	Potency [10]	Potency [11]	Potency [12]	Potency [13]
C=CCCC=C	inactive	inactive	inactive	inactive	inactive	inactive	inactive	inactive	inactive	inactive	inactive	inactive	inactive
COC(C)CCO (stereo unspecified)	inactive	inactive	inactive	inactive	inactive	inactive	inactive	inactive	inactive	inactive	inactive	inactive	inactive
CC(C)C(=O)OCC(C)(C)C(O)C(C)C (stereo unspecified)	inactive	inactive	inactive	inactive	inactive	inactive	inactive	inactive	inactive	inactive			inactive
CC1CN(c2ccccc2)NC1=O (stereo unspecified)	inactive	inactive	inactive	inactive	inactive	inactive	54.5 µM (active)	31.7 µM (active)	12.6 µM (active)	20 µM (active)	22.4 µM (active)	inactive	
Clc1cccc(-c2cc(Cl)cc(Cl)c2)c1	inactive	inactive	inactive	inactive	inactive	inactive	59 µM (active)	inactive	30.6 µM (active)	38.5 µM (active)	21.7 µM (active)		inactive
C=CC1CO1 (stereo unspecified)	inactive	inactive	inactive	inactive	inactive	inactive	inactive	inactive	inactive	inactive		inactive	inactive
OCc1c2ccccc2cc2ccccc12	inactive	inactive	inactive	inactive	inactive	inactive	48.7 µM (active)	inactive	35.7 µM (active)	22.5 µM (active)	0.897 µM (active)	inactive	25.3 µM (active)
FC(F)(F)c1ccccc1	inactive	inactive	inactive	inactive	inactive	inactive	inactive	inactive	inactive	inactive	inactive	inactive	inactive
O=C(C(Cl)Cl)N1CCOC12CCCCC2	inactive	61.1 µM (active)	inactive	61.1 µM (active)	inactive	61.1 µM (active)	34.4 µM (active)	inactive	39.9 µM (active)	63.3 µM (active)	inactive	inactive	inactive
CC(C)C(=O)OC/C=C/c1ccccc1	inactive	inactive	inactive	inactive	inactive	inactive	inactive	inactive	39.9 µM (active)	35.6 µM (active)		inactive	inactive
CC(=O)OC1C2(C)CCC(C2)C1(C)C (stereo unspecified)	inactive	inactive	inactive	inactive	inactive	inactive	inactive	inactive	inactive	inactive		inactive	inactive
CN(C)Cc1ccccc1	inactive	inactive	inactive	inactive	inactive	inactive	inactive	18 µM (active)	inactive	inactive			inactive
CCCCCCCCOC(=O)CCCCCCCCC(=O)OCCCCCCCC	inactive	inactive	inactive	inactive	inactive	inactive	inactive	inactive	inactive	inactive	inactive		inactive
Cc1onc(-c2ccccc2)c1C(=O)Cl	inactive	inactive	inactive	inactive	inactive	inactive	inactive	inactive	inactive	inactive	inactive	inactive	inactive
CN1[C@@H]2CC[C@H]1CC(OC(=O)c1c[nH]c3ccccc13)C2 (stereo partly specified)	inactive	inactive	inactive	inactive	inactive	inactive	inactive	15.5 µM (active)	inactive	inactive	inactive	19 µM (active)	inactive
OC[C@H]1O[C@@H](O[C@H]2[C@H](O)[C@@H](O)[C@H](O)O[C@@H]2CO)[C@H](O)[C@@H](O)[C@H]1O	inactive	inactive	inactive	inactive	inactive	inactive	inactive	inactive	inactive	inactive	inactive	inactive	inactive
CCNCCO	inactive	inactive	inactive	inactive	inactive	inactive	inactive	inactive	inactive	inactive	inactive	inactive	inactive
O=C(O)C(=O)Cc1c[nH]c2ccccc12	inactive	inactive	inactive	inactive	inactive	inactive	30.6 µM (active)	28.3 µM (active)	79.6 µM (active)	39.9 µM (active)	35.6 µM (active)	inactive	inactive
CCCCCOc1ccc(C2SC(=O)NC2=O)cc1OCC (stereo unspecified)	inactive	inactive	inactive	inactive	inactive	inactive	29.8 µM (active)	inactive	inactive	9.77 µM (active)		inactive	

From PubChem BioAssay (Tox21)
